MBD2 DNA inh – inhibitors of MBD2 binding to methylated DNA, primary screen, biochemical, TR-FRET, DNA-binding domain, human | 370,000 tested, 0.31% active | MBD2 binding to methylated oligonucleotide | inhibition, % at 4.4 µM; in the data active = inhibition above about 13%
UHRF1 binding – UHRF1 methylated DNA binding inhibitors, primary screen, counter-screen for MBD2 inhibitor project, biochemical, TR-FRET, human UHRF1, single concentration; UHRF1 binding to methylated oligo; E3 ubiquitin-protein ligase UHRF1 (Homo sapiens), Q96T88; inhibition, % at 4.4 µM; 370,000 tested, 0.75% active; AID 687016, 2013; in the data active = inhibition above about 21%;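 also: UHRF1 SRA domain binding a hemimethylated CpG hairpin DNA probe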
Target sequence (Q96T88 whole entry, looked up, the tested form may be a part): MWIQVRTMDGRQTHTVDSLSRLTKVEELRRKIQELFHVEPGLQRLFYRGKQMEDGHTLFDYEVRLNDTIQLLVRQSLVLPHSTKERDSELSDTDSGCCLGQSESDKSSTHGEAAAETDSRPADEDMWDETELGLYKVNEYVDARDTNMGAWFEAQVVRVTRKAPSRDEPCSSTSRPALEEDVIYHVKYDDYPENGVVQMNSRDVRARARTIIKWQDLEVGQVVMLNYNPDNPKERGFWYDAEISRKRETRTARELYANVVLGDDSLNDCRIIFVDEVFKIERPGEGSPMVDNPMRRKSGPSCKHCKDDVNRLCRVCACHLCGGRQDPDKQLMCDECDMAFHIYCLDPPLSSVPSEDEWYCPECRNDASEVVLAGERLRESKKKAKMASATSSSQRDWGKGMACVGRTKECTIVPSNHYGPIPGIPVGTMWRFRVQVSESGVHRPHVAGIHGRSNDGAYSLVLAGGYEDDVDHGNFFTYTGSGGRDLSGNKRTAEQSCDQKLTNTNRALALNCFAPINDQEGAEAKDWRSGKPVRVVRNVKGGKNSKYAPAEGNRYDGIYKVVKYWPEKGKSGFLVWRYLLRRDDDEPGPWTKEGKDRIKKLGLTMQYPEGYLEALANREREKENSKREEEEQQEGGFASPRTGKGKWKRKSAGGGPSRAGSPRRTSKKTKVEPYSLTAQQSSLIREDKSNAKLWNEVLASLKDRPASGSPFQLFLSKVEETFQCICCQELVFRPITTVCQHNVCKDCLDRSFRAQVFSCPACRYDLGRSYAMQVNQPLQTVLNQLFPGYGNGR
PfM18AAP inh – PfM18AAP inhibitors, malaria aminopeptidase, primary screen, biochemical, QFRET, recombinant enzyme. 290,000 tested, 1.2% active. AID 1822, 2009. M18 aspartyl aminopeptidase (Plasmodium falciparum 3D7). inhibition, % at 7.35 µM. H-Glu-NHMec fluorogenic cleavage;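 active = inhibition above the campaign mean inhibition over all tested compounds plus 3 SD, cut at about 28% in these data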
PfG6PD inh – PfG6PD enzyme inhibitors, primary screen, biochemical, fluorescence intensity, uHTS; glucose-6-phosphate dehydrogenase-6-phosphogluconolactonase (Plasmodium falciparum 3D7); PfGluPho enzyme, NADPH resazurin-diaphorase fluorescence; inhibition, % at 20 µM; 350,000 tested, 0.78% active; AID 504690, 2011;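 active = inhibition reaching at least a set limit at 20 µM in the primary screen, cut at about 59% in these data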
PRMT1 FP inh – PRMT1 methyltransferase inhibitors, primary screen, biochemical, fluorescence polarization; Protein arginine N-methyltransferase 1 (Homo sapiens), Q99873; recombinant PRMT1, activity-based probe fluorescence polarization; inhibition, % at 2.79 µM; 370,000 tested, 1.3% active;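 active = inhibition above about 21% made by adding two undisclosed values, limit read from the data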
Each line names hits and unclear results; the compound was inactive in the other large screens. Shown are actives, neighbours in structure and some others; about 3.3% of the full set was active somewhere.

Cc1cccc(N(CC(=O)NC(C)(C)C)C(=O)CNC(=O)c2cccs2)c1C	none
COc1ccc(N2CCN(c3ccc(NC(=O)/C=C\C(=O)O)cc3)CC2)cc1	PfM18AAP inh 31.3
COC(=O)C[C@@H]1CC[C@H]2[C@@H](COc3ccc(NC(=O)c4cc(C)on4)cc3C(=O)N2C)O1	none (no result: PfM18AAP inh, PfG6PD inh)
CC1(C)OC(=O)C2(Cc3ccccc3N3CCCCC32)C(=O)O1 (stereo not drawn)	PfM18AAP inh 29
Cc1cc(/C=N/NC(=O)c2cc3ccccc3o2)c(C)n1C	PfM18AAP inh 30
Nc1c(C(=O)c2ccccc2)sc2snc(SCC(=O)c3ccccc3)c12	PfM18AAP inh 30.8
O=[n+]1cc(-c2ccccc2)n([O-])c2c1CCC2	UHRF1 binding 20.9
OC(c1ccccc1)(c1ccccc1)C1CCN(CCCNc2ccc(C(F)(F)F)cc2)CC1	none (no result: PfM18AAP inh, PfG6PD inh)
CCOc1ccc(C(=O)NC(=S)Nc2ccc(N3CCCCC3)cc2)cc1[N+](=O)[O-]	PfG6PD inh 64
Cc1c([N+](=O)[O-])cc(N2C(=O)C=CC2=O)cc1[N+](=O)[O-]	PfG6PD inh 101 (no result: MBD2 DNA inh, UHRF1 binding, PfM18AAP inh, PRMT1 FP inh)
CC1(OC(=O)C2CCCC2)C(=O)C=C2C=C(c3ccsc3)N(Cc3ccco3)C=C2C1=O (stereo not drawn)	none (no result: MBD2 DNA inh, UHRF1 binding, PfM18AAP inh, PRMT1 FP inh)
O=C(c1ccc(CNS(=O)(=O)c2ccccc2)cc1)N1CCN(c2ccccn2)CC1	UHRF1 binding 23.1
CCOC(=O)C1CSCCS(=O)(=O)N1Cc1ccccc1C (stereo not drawn)	none (no result: PfM18AAP inh, PfG6PD inh)
CCCOc1ccc(Cl)cc1/C=C1/C(=O)ON=C1C	none
O[C@H](COc1ccccc1)CN1CCC(C(O)(c2ccccc2)c2ccccc2)CC1	none (no result: PfM18AAP inh, PfG6PD inh)
COc1ccc(/C=C2\SC(=S)N(c3cccnc3)C2=O)cc1	none
CC(OC(=O)[C@H](C)NC(=O)c1ccccc1Cl)C(=O)NCc1ccc2c(c1)OCO2 (stereo partly drawn)	none (no result: PfM18AAP inh)
Cc1ccc(NC(=S)N2CCC(c3ccc(C)cc3)C2)cc1 (stereo not drawn)	PfM18AAP inh 39
COc1ccc(-c2c(-c3ccccc3OC)sc3ccccc23)cc1F	none (no result: PfM18AAP inh, PfG6PD inh)
COc1cc(/C=C(\C#N)C(=O)NCC2CCCO2)ccc1OCC(=O)O (stereo not drawn)	none
CCOc1ccccc1NC(=O)C(NCCc1ccc(OC)cc1)c1ccccc1 (stereo not drawn)	PRMT1 FP inh 21
C/C(=N\NC(=O)c1ccc(N2CCCC2=O)cc1)c1ccc(O)cc1O	PfM18AAP inh 28
COc1ccc(N(C(=O)c2ccco2)C(C(=O)NC2CCCC2)c2ccncc2)cc1OC (stereo not drawn)	UHRF1 binding 23
COC(=O)[C@]12C[C@H](CC(=O)NCc3cccs3)C(=O)N(CCc3ccc(OC)c(OC)c3)C1=C[C@H](C(C)(C)C)O[C@@H]2C	none (no result: PfM18AAP inh, PfG6PD inh)
Cc1cccc(NC(=O)CNC(=O)[C@@H](Cc2ccccc2)NC(=O)[C@H]2O[C@@H](n3ccc(N)nc3=O)[C@H](O)[C@@H]2O)c1C	none (no result: PfM18AAP inh, PfG6PD inh)
COc1cc(-c2c(C(=O)c3ccccc3)[nH]c(N)c2C(N)=O)ccc1F	UHRF1 binding 95 (no result: PfM18AAP inh, PfG6PD inh)
O=[N+]([O-])c1ccc(S(=O)(=O)NN=Cc2ccc3c(c2)OCO3)cc1	none (no result: PfM18AAP inh)
O=C(Nc1ncccn1)c1cc(-c2cccc(Br)c2)nc2ccccc12	none
COc1cccc2c1C(=O)c1c(O)c3c(c(O)c1C2=O)CC(O)(C(C)=O)CC3OC1CC(O)C(O)C(C)O1 (stereo not drawn)	MBD2 DNA inh 77.6, UHRF1 binding 81.0, PRMT1 FP inh active (no result: PfM18AAP inh)
O=C(c1cccc(S(=O)(=O)N2CCOCC2)c1)N1CCCCCC1	UHRF1 binding 40
Cc1cc(C(=O)NNC(=O)/C=C/c2ccco2)c(C)o1	UHRF1 binding 28.8, PRMT1 FP inh 23.4 (no result: PfM18AAP inh)
O=C(CSc1nc2[nH]ncc2c(=O)n1-c1ccccc1)N1CCCCCC1	PfM18AAP inh 34.4 (no result: MBD2 DNA inh, UHRF1 binding, PfG6PD inh, PRMT1 FP inh)
c1ccc(CCNc2nc(-c3cccnc3)cs2)cc1	UHRF1 binding 49
CC(=O)c1c(C)[nH]c(C(=O)COC(=O)c2ccc3c(=O)n4c(nc3c2)CCC4)c1C	none
O=C(N/N=C/c1ccccc1C(=O)O)c1ccccc1Br	none
C/C(=N\Nc1nc(C)cc(-c2ccccc2)n1)c1ccc(F)cc1	none
COc1ccc(NC(=O)CN2CCC(C(=O)c3ccc(C)cc3)CC2)c(OC)c1	none
O=c1[nH]c(-c2ccccc2)cs1	none
CC1=NN(c2ccccc2)C(=O)/C1=C\c1ccc(Oc2ccc([N+](=O)[O-])cc2[N+](=O)[O-])cc1	MBD2 DNA inh 15.2
CC(=O)N1CCCN(C(=O)C2CCN(c3ncnc4c3sc3cccc(F)c34)CC2)CC1	none (no result: PfM18AAP inh, PfG6PD inh)
COc1ccc(CNC2CCC23CCCCC3)cc1OC (stereo not drawn)	none (no result: PfM18AAP inh, PfG6PD inh)
Cc1nnc(OCc2nc3ccccc3n2C)c2ccccc12	none
O=S(=O)(Nc1cccc(-c2cn3c(n2)SCC3)c1)c1ccccc1	none
CCC(CC)C1C(C#N)=C(N)SC(N)=C1C#N	PfM18AAP inh 31
Cc1ccc(C2C3CN(C(C)C)CC=C3C(C#N)=C(N)C2(C#N)C#N)cc1 (stereo not drawn)	PRMT1 FP inh 40.2 (no result: PfM18AAP inh)
O=C(Nc1scc(-c2ccccc2)c1C(=O)O)c1ccccc1Cl	none
CC(C)n1c(SCCCc2ccccc2)nc2c1c(=O)[nH]c(=O)n2C	PRMT1 FP inh 22.2
O=C(O)c1ccccc1C(=O)Nc1ccccc1	none
Cc1ccc(NC(=O)c2nc(S(=O)(=O)Cc3ccccc3C)ncc2Cl)cc1C	PRMT1 FP inh 35
CCCNc1cc(=S)nc(N)[nH]1	PRMT1 FP inh 22
CCN(CC)c1ccc2cc(NC(=O)CCC(=O)O)c(=O)oc2c1	PRMT1 FP inh 34.0
Cc1ccc(C(=O)Nn2cnnc2)cc1	PfM18AAP inh 28.9
CC[C@H](C)[C@H](NC(=O)[C@H](Cc1ccc(O)cc1)NC(=O)[C@@H](N)C(C)C)C(=O)N[C@@H](Cc1cnc[nH]1)C(=O)N1CCC[C@H]1C(=O)N[C@@H](Cc1ccccc1)C(=O)O	none (no result: MBD2 DNA inh, UHRF1 binding, PRMT1 FP inh)
Cc1cc(C(=O)N/N=C/c2sccc2C)no1	UHRF1 binding 22.7
CSc1nc2[nH]ncc2c(=O)n1-c1ccccc1	PfM18AAP inh 60.5
Clc1ccc(N2CCN(Cc3c[nH]c4ncccc34)CC2)cc1	UHRF1 binding 22.9 (no result: PfM18AAP inh)

Source: PubChem (several laboratories)
